Assay outcomes (PubChem BioAssay)
The entries come from a sample that favours hits as a whole.
KDM5B inhibitor – inhibitors of human KDM5B histone demethylase; AID 1347165; Potency, µM (doses to about 57.7 µM), usual class: inhibitors; Q9UGL1; KDM5B demethylase, FDH-coupled NADH fluorescence (FDH is formaldehyde dehydrogenase); 220,000 compounds, 2.6% hits; active = well fitted inhibition curve with a large enough effect; also: 0% is about no effect; nearly all actives have a fitted effect of over 70% in size
Target sequence (Q9UGL1 whole entry, looked up): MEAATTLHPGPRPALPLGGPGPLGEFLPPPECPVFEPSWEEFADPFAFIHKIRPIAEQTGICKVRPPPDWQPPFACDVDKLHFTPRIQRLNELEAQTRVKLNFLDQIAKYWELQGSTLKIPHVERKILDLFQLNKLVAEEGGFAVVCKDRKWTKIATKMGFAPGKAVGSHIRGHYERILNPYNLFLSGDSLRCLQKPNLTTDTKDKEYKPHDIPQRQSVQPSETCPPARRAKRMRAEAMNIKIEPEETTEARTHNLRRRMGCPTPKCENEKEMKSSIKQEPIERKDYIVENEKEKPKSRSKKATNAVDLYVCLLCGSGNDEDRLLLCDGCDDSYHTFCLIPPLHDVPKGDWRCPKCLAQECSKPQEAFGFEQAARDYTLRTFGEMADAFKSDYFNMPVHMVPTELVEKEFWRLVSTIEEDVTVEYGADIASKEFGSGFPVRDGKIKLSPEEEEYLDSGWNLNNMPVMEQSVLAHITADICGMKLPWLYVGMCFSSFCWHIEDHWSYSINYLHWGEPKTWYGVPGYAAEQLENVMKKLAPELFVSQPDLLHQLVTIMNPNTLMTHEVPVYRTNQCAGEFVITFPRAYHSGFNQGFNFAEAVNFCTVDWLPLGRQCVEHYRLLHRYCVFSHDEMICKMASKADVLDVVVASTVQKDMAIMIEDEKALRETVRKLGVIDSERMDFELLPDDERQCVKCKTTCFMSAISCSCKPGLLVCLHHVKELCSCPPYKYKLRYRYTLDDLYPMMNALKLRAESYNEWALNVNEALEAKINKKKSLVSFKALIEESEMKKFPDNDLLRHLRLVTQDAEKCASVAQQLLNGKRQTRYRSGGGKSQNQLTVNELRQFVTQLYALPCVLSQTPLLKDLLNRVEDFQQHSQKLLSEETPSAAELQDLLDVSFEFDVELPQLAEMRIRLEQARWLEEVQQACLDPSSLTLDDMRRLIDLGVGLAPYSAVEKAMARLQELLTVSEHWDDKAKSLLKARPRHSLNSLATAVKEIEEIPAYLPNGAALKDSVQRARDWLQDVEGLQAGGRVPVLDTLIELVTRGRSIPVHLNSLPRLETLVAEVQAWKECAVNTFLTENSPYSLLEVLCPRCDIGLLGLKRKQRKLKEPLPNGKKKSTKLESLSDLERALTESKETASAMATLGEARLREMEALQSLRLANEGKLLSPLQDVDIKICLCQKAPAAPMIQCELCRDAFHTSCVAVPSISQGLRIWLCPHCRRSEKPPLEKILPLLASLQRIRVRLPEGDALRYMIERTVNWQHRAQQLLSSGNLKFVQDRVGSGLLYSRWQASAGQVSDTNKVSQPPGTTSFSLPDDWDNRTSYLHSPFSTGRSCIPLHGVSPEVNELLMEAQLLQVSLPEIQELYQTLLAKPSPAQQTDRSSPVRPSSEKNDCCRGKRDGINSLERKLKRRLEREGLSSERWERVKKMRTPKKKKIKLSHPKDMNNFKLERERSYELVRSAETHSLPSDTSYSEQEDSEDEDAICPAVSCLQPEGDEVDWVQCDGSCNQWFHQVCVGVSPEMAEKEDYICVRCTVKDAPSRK
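Measured: NADH fluorescence change, 30 min, RT. System: KDM5BΔAP 200 nM final, H3K4me3 peptide, α-KG, Fe(II), ascorbate, NAD⁺ plus FDH, pH 7.5 HEPES. Compounds: titrated, 10 min pre-incubation with enzyme.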
* = called active by the depositor; i = inactive. Potency is read from the fitted curve at half-maximal effect.

SMILES	KDM5B inhibitor
COC(=O)COC(=O)Cn1cc(I)c(=O)c(I)c1	i
Cc1cc(C)c(CNC(=O)c2nc(-c3ccccc3O)cc3c2ccn3C(C)C)c(=O)[nH]1	i
CN(Cc1ccccc1)Cc1nnc2cc(-c3nc(-c4ccccc4)no3)ccn12	28.2µM*
CC(=O)N1CCCC(CNc2nccc(-c3c(C)nn(C)c3C)n2)C1 (stereo not given)	28.2µM*
Cc1cc2c(=O)cc(C(=O)N(Cc3cccs3)c3ccccn3)oc2cc1Cl	i
CCOc1ccc(CNC(=O)CCn2c(=O)c3cccn3c3cccnc32)cc1	i
Cc1nn(-c2ccc(F)cc2)c(Oc2cccc(F)c2)c1CCC(=O)NC(C)C	i
CC(O)c1cc2n(n1)CCCN(C(=O)CCc1cn3ccccc3n1)C2 (stereo not given)	25.1µM*
O=C(Cn1cccc1-c1nc(-c2ccccc2)no1)Nc1ccccc1	i
CCn1cc(CN2CCCC(CNC(=O)c3cccc(OC)c3OC)C2)cn1 (stereo not given)	i
Cc1cc(-c2cc3c(ccn3C)c(C(=O)NCc3c(C)cc(C)[nH]c3=O)n2)ccn1	i
O=C(NC1CCCC1)c1ccc(Br)cc1	i
COc1ccc2cc(C(=O)NCc3ccc(C(=O)N4CCN(C)CC4)cc3)[nH]c2c1	i
COc1ccc(S(=O)(=O)N2CCN(CC(=O)NC(Cc3ccccc3)C(C)=O)CC2)cc1 (stereo not given)	i
COc1ccccc1C(=O)Nc1ccc2ccccc2c1	i
CN(Cc1cnccn1)C(=O)CC(c1ccccc1)c1ccc2c(c1)OCO2 (stereo not given)	i
O=C(NC1CCN(c2cn[nH]c(=O)c2)CC1)c1ccccc1	i
CCn1nccc1C(=O)N1CCC2(CC1)CC(N(Cc1ccccc1)C1CC1)CCO2 (stereo not given)	i
Cc1ccc(C2(C)N(O)C(C)C(c3cccs3)=[N+]2[O-])cc1 (stereo not given)	i
CCc1nn(CCCC(=O)NCc2ccc(OC(C)C)cc2)c(=O)c2cc3occc3n12	i
CCNC(=O)[C@@H]1C[C@H](N)CN1C(=O)c1ccc(NC(C)=O)cc1C	i
CCc1nc2c(c(-c3ccc(Cl)cc3)n1)CN(Cc1ccc(OC)cc1)CC2	17.8µM*
O=C(NC1CC1)c1cc(C2CC2)nc2c1c(C1CCCN1)nn2-c1ccccc1 (stereo not given)	i
Cc1cc2c(cc1C(=O)N[C@H](c1ccccn1)C1CC(O)C1)OCCO2 (stereo not given in full)	i
CCCOc1ccc2c(c1)sc1ncc(NC(=O)c3ccc(C(C)(C)C)cc3)c(=O)n12	i
SMILES	KDM5B inhibitor
Cc1ccc(C)c(NC(=O)c2ncoc2-c2cccc(Cl)c2)c1	i
COc1cc(NC(=O)c2nc3ccccc3nc2N2CCCCC2)cc(OC)c1OC	i
Cc1ccc(-c2sc(C(=O)O)cc2C)o1	i
CCCc1noc(-c2ccn3c(CNC(=O)c4cccc(C)c4)nnc3c2)n1	i
COc1ccccc1N1CCN(C(=O)C[C@@H]2O[C@H](CNC(=O)NC(C)C)[C@@H](O)[C@H]2O)CC1	i
CCOCC(=O)N1CCc2nc3cc(-c4ccc(OC)cc4)[nH]n3c(=O)c2C1	25.1µM*
CN(C)C[C@@H]1CN(Cc2ccccc2)C[C@H]1NC(=O)c1ccn[nH]1	i
COc1cc(N2CCC(CO)(Cc3ccccc3C(F)(F)F)CC2)ncn1	i
Cn1cc2c3c(cccc31)CN(C(=O)c1ccccc1Br)CC2	i
COc1ncc(-c2ccnc(-c3nnc(C)n3CCc3ccccc3)c2)cn1	i
Cc1ccccc1Nc1cc2c(nc1-c1ccccc1)nc(C(=O)NCCN(C)C)n2C	35.5µM*
COc1ccc(F)cc1-c1ccc(COc2ccc3c(cnn3CCC(=O)O)c2)cc1	i
O=C(Nc1cccnc1)c1cnc2c(c1)N(Cc1ccccc1)CCC2	35.5µM*
CC(C)S(=O)(=O)CCNc1nccc(-c2cccnc2)n1	31.6µM*
O=C(NCC(F)F)c1nc2sccn2c1Br	i
CCOC(=O)c1ccc(NC(=O)N2CCN(Cc3nc(-c4ccc(C)cc4)oc3C)CC2)cc1	i
CCn1ccnc1CN(C)C(=O)c1cc(-c2cnc(N)nc2)nc2c(C)cccc12	28.2µM*
O=c1n(-c2ccc(F)cc2F)nc2n1CCN([S+](=O)([O-])c1cccc(C(F)(F)F)c1)C2	i
COc1ccc(CN2CCn3c(nn(-c4ccc(F)cc4F)c3=O)C2)cc1	22.4µM*
COc1ccc(-c2cc(C(=O)NCCc3cnc[nH]3)c3c(c2)N(C)CCO3)cc1OC	31.6µM*
CC(C)OC(C)C(=O)N1CCc2onc(-c3ccc(C(F)(F)F)cc3)c2C1 (stereo not given)	i
CCc1ccccc1NC(=O)c1c(OC)cc(=O)n2c1CCCC2	i
COC(=O)CCCCCCCCCC[N+]1(Cc2ccccc2)CCCCC1	i
COCCO[C@H]1C(=O)N(C2CCN(C(=O)c3ccoc3)CC2)[C@H]1c1ccncc1	i
COc1cccc(F)c1-c1ncc2c(n1)OCCN(CC1CC1)C2=O	28.2µM*
SMILES	KDM5B inhibitor
CS(=O)(=O)N(C1CCOCC1)C1CN(C(=O)c2ccoc2)C1	i
CCOc1ccc(C2Cn3nnc(-c4nc(-c5ccccc5F)no4)c3CO2)cc1 (stereo not given)	i
COc1ccc2c(c1)nc1n2[C@@H](CNS(=O)(=O)c2ccc(C#N)cc2)COC1	i
CCN1CCN(c2nc3c(c(=O)[nH]c(=O)n3C)n2CCc2ccccc2)CC1	i
CN(C)c1cccc(C(=O)NCC2CCN(c3cc(-c4ccc(Cl)cc4)[nH]n3)CC2)c1	31.6µM*
O=C(O)C[C@@H]1CCN(C(=O)c2ccc(C(F)(F)F)cc2)C[C@@H]1CCN1CCN(c2cccc(C(F)(F)F)c2)CC1	i
CNc1nc2c(s1)C(c1cccc(F)c1)CC(=O)N2 (stereo not given)	28.2µM*
Cc1cnc(C(=O)NCc2cccs2)cn1	i
CCCNc1c(NC(=O)NCC2CCCO2)c(=O)oc2ccccc12 (stereo not given)	i
COc1ncccc1-c1ccc2ncn(Cc3ccccn3)c(=O)c2n1	35.5µM*
COc1ccc(-c2ccnc3[nH]n(-c4ccccc4)c(=O)c23)cc1	i
O=C1[C@@H]2C[C@@H](O)CN2C2(CN(C3CCC(F)(F)CC3)C2)C(=O)N1Cc1ccccc1	i
Cc1ccnc(C(NC(=O)CCc2cc3n(n2)CCCNC3)C2CC2)c1 (stereo not given)	28.2µM*
Cc1cccc(-c2nc(CSc3nc4ccncc4[nH]3)c(C)o2)c1	i
COc1ccc(Cl)cc1NC(=O)C1CCN(S(=O)(=O)c2ccc3c(c2)CC(C)N3C(C)=O)CC1 (stereo not given)	i
Cc1nc(-c2cccc(Cl)c2)n(Cc2cc(=O)n3ccccc3n2)c(=O)c1CCO	31.6µM*
COc1ccc(CC2CN(C(=O)c3ccsc3)CCO2)cc1 (stereo not given)	i
CC(NC(=O)c1ccc2c(c1)OCO2)c1cccc(C(F)(F)F)c1 (stereo not given)	i
CCCc1cc(=O)oc2cc(OC(C)C(=O)NCc3cccnc3)c(Cl)cc12 (stereo not given)	i
O=C(c1ccc(OC(F)(F)F)cc1)N1CCN(c2cc(-c3ccc(Cl)cc3)[nH]n2)CC1	i
c1cnc(N2CCOCC2)c(OC2CCNC2)n1 (stereo not given)	i
C/C(=N\NC(=S)Nc1ccccc1)c1cccc(C(F)(F)F)c1	i
Cc1cc(=O)[nH]c(NCCNC(=O)[C@H]2CCC[C@@H](O)C2)n1	i
COc1cc(F)ccc1-c1cc2c(ccn2C)c(C(=O)NCCc2cnc[nH]2)n1	i
Cc1cc(C)n2nc(C(=O)NCC3COc4ccccc4C3)cc2n1 (stereo not given)	22.4µM*
CC(=O)OCc1cc(=O)n2nc(C3CCCCC3)sc2n1	i
O=C(N[C@@H]1CN(Cc2c(F)cccc2F)C[C@H]1CO)c1cccnc1	i
CCNC(=O)c1cc(NC(=O)C(C)C)cc2nc(C)ccc12	25.1µM*
